Source: PubChem BioAssay
AMA1-RON2 inh = disrupts binding of P. falciparum AMA1 to RON2. 0.2% of 360,000 active. AlphaScreen AMA1-biotinylated RON2 peptide binding. Potency, µM (highest dose often 58.2 µM), inactives show at the top dose activity change, negative = inhibition, most hits filed as inhibitors. AID 720542;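 further: 0% = vehicle wells and -100% = peptide control; nearly all actives have a fitted effect of over 45% in size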
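AMA1 (3D7) with his tag at 25 nM final met compounds first, then biotinylated RON2 peptide at 25 nM; detection used donor plus acceptor beads, 10 µg/mL apiece, read by AlphaScreen after 30 min at room temperature.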
Sm TGR block = inhibitors of Schistosoma mansoni thioredoxin glutathione reductase | Q962Y6 | purified TGR, DTNB reduction, TNB absorbance 405 nm | Potency, µM (top dose mostly 114 µM), inactives show at the top dose activity change, negative = inhibition, usual class: inhibitors | 3% of 360,000 active | AID 485364; further: nearly all actives have a fitted effect of over 60% in size
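TGR 20 nM + NADPH 100 uM (dispensed conc.), cpd preinc 15 min RT; start with NADPH (500 uM addition) then DTNB (15 mM addition). Kinetic TNB absorbance, 405 nm filter. Four-parameter Hill fit across titration.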
FMDV inh = blocks foot and mouth disease virus; 1.2% of 410,000 active; Potency, µM (top dose mostly 57.9 µM), for inactives: top-dose activity change, negative = inhibition, usual class: inhibitors; FMDV antiviral cell-based qHTS; calls by dose curve; tested in HEK293T cells; further: read-out not given here; nearly all actives have a fitted effect of over 45% in size
AmpC inh no detg = AmpC beta-lactamase inhibition without detergent | P00811 | AmpC nitrocefin hydrolysis, absorbance 480 nm, 0.0001% Triton | Potency, µM (titrated, usually from 57.1 µM), for the others: top-dose activity change, negative = inhibition, hits mostly inhibitors | 0.52% of 330,000 active | AID 485341;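 further: plate controls were no compound for no effect and no enzyme for full effect; nearly all actives have a fitted effect of over 20% in size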
Target sequence (P00811 whole entry, looked up): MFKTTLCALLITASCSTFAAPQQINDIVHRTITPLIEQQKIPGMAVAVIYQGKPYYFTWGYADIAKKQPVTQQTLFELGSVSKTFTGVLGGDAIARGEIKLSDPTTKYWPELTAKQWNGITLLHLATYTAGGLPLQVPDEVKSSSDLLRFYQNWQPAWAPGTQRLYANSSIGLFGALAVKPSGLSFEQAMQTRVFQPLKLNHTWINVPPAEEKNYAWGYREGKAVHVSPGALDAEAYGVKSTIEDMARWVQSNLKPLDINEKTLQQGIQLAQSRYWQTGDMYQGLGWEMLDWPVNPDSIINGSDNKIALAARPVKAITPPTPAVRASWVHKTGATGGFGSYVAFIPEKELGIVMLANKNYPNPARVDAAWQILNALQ
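20 mM phosphate pH 7.0 + 0.01% (detergent screen) or 0.0001% Triton X-100; 5.3 nM AmpC reagent; cpd preinc 15 min RT; nitrocefin (800 uM stock) to start; A480 q20 s × 4 min; Activity was normalised to no-enzyme and no-compound control wells.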
AmpC detergent = inhibitors of E. coli AmpC beta-lactamase with detergent; P00811; AmpC hydrolysis of nitrocefin, absorbance 480 nm, 0.01% Triton; Potency, µM (doses to about 114 µM), for inactives: at the top dose activity change, negative = inhibition, hits mostly inhibitors; 0.041% of 370,000 active; AID 485294;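 further: 0% = no-compound wells and -100% = no-enzyme wells; nearly all actives have a fitted effect of over 25% in size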
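20 mM phosphate pH 7.0 + 0.01% (detergent screen) or 0.0001% Triton X-100; 5.3 nM AmpC reagent; cpd preinc 15 min RT; nitrocefin (800 uM stock) to start; A480 q20 s × 4 min; Activity was normalised to no-enzyme and no-compound control wells.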
Starred values were filed as active, the others as inactive; ? = inconclusive; · = not tested or not shown. Most compounds without a hit are left out; they make up all but 4.1% or so of the library. Unless noted, the call rests on the fitted dose curve; in most records, active means well fitted curve in the direction sought with a large enough effect; inconclusive means small, poorly fitted or top-dose-only effect, or another doubt; inactive means no such curve, though single readings can be large; an effect the other way counts as inactive or inconclusive. Unless noted, on the % scale 0 is the no-effect control and ±100 the full control effect; potency means the concentration at half of the fitted maximal effect.

SMILES	AMA1-RON2 inh	Sm TGR block	FMDV inh	AmpC inh no detg	AmpC detergent
O=C(CSCc1ccccc1)N1CCN(C(=O)c2ccco2)CC1	2.2%	44.7µM*	·	-13.1%	-1.9%
Cc1ccc(C(=O)NC(=S)NNS(=O)(=O)c2ccc(C)cc2)cc1	46.8%	22.4µM*	-4.6%	-52.4%	?
O=C(Nc1cccnc1Cl)c1ccc2c(Cl)c3c(nc2c1)CCC3	-3.8%	0.8%	-63.3%	12.6%	-0.5%
COc1cccc(/C(O)=C2/C(=O)C(=O)N(c3cc(C)on3)C2c2cccs2)c1 (stereo not given)	-12.5%	?	-12.1%	-26.2%	1.0%
COc1ccccc1CCNC(=O)C(=O)NCC(c1ccco1)S(=O)(=O)c1ccc(C)cc1 (stereo not given)	·	14.1µM*	-24.2%	·	-0.1%
CCOC(=O)/C=C1\CN(Cc2cc(OC)c(OC)c(OC)c2)S(=O)(=O)c2ccc(C(F)(F)F)cc21	12.2%	28.2µM*	?	95.2%	-12.8%
COc1ccc(-c2cc(C)no2)cc1S(=O)(=O)N(C)c1ccc(C)cc1	-8.1%	4.5%	-16.2%	59.3%	0.3%
CCN1CCCC1CNCc1cc2c(OC)c(OC)c(OC)cc2nc1N(C)C (stereo not given)	·	·	-14.8%	·	·
Cc1cc(C(=O)CCl)c(C)n1-c1ccon1	-14.6%	11.2µM*	22.4µM*	-1.7%	-2.7%
CCCC(=O)c1cc(CP(=O)(OCC)OCC)oc1C	28.5%	28.2µM*	-3.3%	15.1%	-7.6%
COc1cccc2c(=O)n(CC(=O)N3CCCCC3)ccc12	0.8%	5.5%	-5.5%	39.8µM*	2.3%
COc1ccc(/C=N/NC(=O)c2cccnc2)cc1COc1ccc([N+](=O)[O-])c(C)c1	7.1%	0.7%	39.8µM*	66.3%	3.4%
COc1ccc(NC2=Nc3ccccc3N3C2=Nc2c(c(C)nn2-c2ccc(C)cc2)C3c2cccnc2)cc1 (stereo not given)	0.0%	8.5%	-13.5%	-10.3%	?
CCOP(=O)(Cc1ccc(C(C)(C)CC(C)=O)o1)OCC	15.4%	15.8µM*	-21.7%	4.0%	-5.0%
Cc1ccc(CNC(=O)CCCn2c(=O)c3ccccc3n(CC(=O)Nc3ccc(C)cc3)c2=O)cc1	·	-0.1%	-7.7%	·	14.2%
COC(=O)/C=C/c1ccc2c(c1)S(=O)(=O)N(Cc1ccc(OC)cc1)[C@H]2CC(=O)OC	11.6%	·	2.2%	·	·
Cc1cc2c(C)cc(=O)[nH]c2cc1NC(=O)CCl	7.9%	10µM*	?	-5.7%	8.3%
Cc1ccc(C)c(N2CCN(C(=O)c3cc4c(=O)n(Cc5ccco5)ccc4nc3C)CC2)c1	·	39.8µM*	?	·	0.9%
COC(CN(C)C(=O)c1ccc(CS(=O)(=O)c2ccccc2C)o1)OC	-3.5%	50.1µM*	-0.8%	-3.6%	3.9%
O=C(c1cnn2cccnc12)N1CCOc2ccc(C(O)C(c3ccccc3)c3ccccc3)cc2C1 (stereo not given)	·	·	-6.1%	·	·
Cc1ccc(NC(=O)c2oc3ccccc3c2NC(=O)c2cc3ccccc3o2)cc1	·	0.3%	0.0%	·	-2.4%
O=S(=O)(NC(=S)NC1CCCCC1)c1cccs1	25.1%	25.1µM*	-6.8%	-34.4%	-1.3%
Cc1ccc2c(CNC3CCCCC3)c(C(=O)O)n(Cc3ccc(F)cc3)c2c1	·	-0.8%	-17.8%	·	12.5%
CCN(CC)S(=O)(=O)c1ccc(OCC(=O)NCc2ccco2)cc1	-12.2%	22.4µM*	-3.1%	8.5%	7.2%
COC(=O)c1ccc(COc2ccc3c(c2)CCC3)o1	-18.9%	42.4%	24.7%	-18.4%	-9.4%
SMILES	AMA1-RON2 inh	Sm TGR block	FMDV inh	AmpC inh no detg	AmpC detergent
Cc1ccc(C)c(N2CCN(C(=O)CCS(=O)(=O)c3ccc4c(c3)oc(=O)n4C)CC2)c1	-8.5%	39.8µM*	?	182.7%	0.6%
Cc1oc(-c2ccc(Cl)cc2)nc1CN1CCCC(C(=O)N2CCN(C(=O)c3ccco3)CC2)C1 (stereo not given)	-6.0%	?	14.1µM*	135.5%	-18.8%
Cc1cccc(-c2nc(CSCC(=O)N3CCN(c4ccccn4)CC3)c(C)o2)c1	-11.8%	-33.5%	15.8µM*	155.8%	-13.6%
C=CCN=C1NN=C(c2cc(C)n(CC=C)c2C)CS1	28.8%	-8.9%	17.8µM*	-48.0%	-2.0%
CCc1ccc(S(=O)(=O)NCCc2csc(-c3ccccc3)n2)s1	12.4%	-12.3%	·	-27.2%	1.0%
CCc1ccc(NC(=O)C(=O)NCC(c2cccnc2)N2CCc3ccccc3C2)cc1 (stereo not given)	·	-10.5%	10µM*	·	-7.2%
O=C(CSc1nnc(COc2ccccc2)o1)Nc1cc(C(F)(F)F)ccc1Cl	·	-0.3%	-6.3%	·	3.6%
Cn1c(N)c(Sc2ccc([N+](=O)[O-])cc2)c(=O)n(C)c1=O	-4.6%	3.1%	-1.9%	-10.4%	-2.8%
CCc1cccc(NC(=O)CSC2=NS(=O)(=O)c3ccccc32)c1	2.9%	3.16µM*	0.0%	-25.1%	-7.8%
Cc1ccc(CNC(=O)Nc2ccccc2)n1C	2.9%	28.2µM*	21.6%	-2.3%	-1.3%
CCOC(=O)c1ccc(NC(=S)N2CCN(CCN=CC3=C(O)CC(C)(C)CC3=O)CC2)cc1	34.9%	1.12µM*	-10.5%	-7.3%	-5.6%
Cn1c(SCC(=O)Nc2cc(Cl)cc(Cl)c2)nnc1-c1ccc2nonc2c1	-14.0%	17.8µM*	?	-25.9%	0.4%
CSc1nc(O)c(C(c2ccc(F)cc2)c2c(O)nc(SC)[nH]c2=O)c(=O)[nH]1	-9.1%	·	-6.9%	·	·
CCn1c(C)cs/c1=N\S(=O)(=O)c1ccccc1	16.4%	4.2%	30.1%	-9.0%	-12.7%
Cc1ccc(NC(=O)Cn2c(=O)n(CCc3ccccc3)c(=O)c3c4c(sc32)CCCC4)c(C)c1	·	0.4%	-6.2%	·	20.8%
CCCCn1cc(S(=O)(=O)c2ccc(C)cc2)c(=O)c2cc(F)c(N3CCCCC3)cc21	·	-4.8%	-3.4%	·	2.7%
O=C(CCS(=O)(=O)c1ccccc1)N(Cc1cccnc1)c1nc2c(Cl)cccc2s1	·	1.58µM*	-8.7%	·	0.1%
O=C(Nc1ccc(N2CCN(c3ncccc3C(F)(F)F)CC2)nc1)c1cccs1	-18.6%	14.6%	12.6µM*	-5.4%	-1.1%
O=C(CSc1nc2c([nH]c3ccccc32)c(=O)n1-c1ccc(F)cc1)NC1CCCCC1	·	-0.8%	-25.6%	·	2.0%
CCOc1ccc(OC(=O)c2cn(-c3cccc(OC)c3)c(=O)c3ccccc23)cc1	·	-0.2%	-0.3%	·	3.4%
CN(C)[C@@H]1C(=O)C(C(=O)NCN2CCCC2)=C(O)[C@@]2(O)C(=O)C3=C(O)c4c(O)cccc4[C@@](C)(O)C3CC12 (stereo not given in full)	·	7.94µM*	·	14.6%	?
O=C1OC(Nc2ccc3c(c2)OCO3)c2ccccc21 (stereo not given)	-18.6%	8.91µM*	?	-32.4%	-1.9%
O=C(O)c1cccc(N2C(=O)c3ccc(C(=O)c4cccc([N+](=O)[O-])c4)cc3C2=O)c1	4.8%	50.1µM*	-4.4%	-24.9%	-2.2%
COc1ccccc1N1CCN(S(=O)(=O)CCNC(=O)C(c2ccccc2)c2ccccc2)CC1	·	2.6%	-22.4%	·	2.8%
CC1=C(C(=O)OC2CCCCCC2)C(c2c(F)cccc2Cl)CC(=O)N1 (stereo not given)	·	-3.9%	?	·	1.3%
CN(Cc1ccco1)C(=O)CN1C(=O)NC2(CCCC2)C1=O	-0.8%	·	12.9%	-10.6%	·
